# Inconclusive results are not listed. A number with no mark means an inactive call. Active and inactive are the calls of the source. The call rests on the fitted dose curve; in most records, active means well fitted activation curve with a large enough effect; inconclusive means small, poorly fitted or top-dose-only effect; inactive means flat fitted curve, though single readings scatter.
# Biological target: D(1A) dopamine receptor (Homo sapiens) (UniProt P21728)
# Test: HTS Assay for Allosteric Agonists of the Human D1 Dopamine Receptor: Primary Screen for Agonists (AID 488981); on activation: 0% is about no effect
# Details: Inducible HEK293 T-REx D1 cells, calcium-flux fluorescence, 180 s kinetic; series mostly up to 41.8 µM; activation: at the top concentration
# Text: Dopamine receptors (DARs) are involved in the etiology and/or therapy of a number of neuropsychiatric and endocrine disorders. For instance, all receptor-based antiparkinsonian drugs work via stimulating the […] DAR subtype whereas all FDA-approved antipsychotic agents are antagonists of this receptor. […] There are three different types of allosteric modulators that we are seeking, two of which will stimulate or augment receptor signaling, allosteric agonists and potentiators, while the third, allosteric antagonists, will attenuate receptor signaling. The present primary screening assay measures compound agonism by tracking calcium flux in a […], inducible Hek293 Trex D1 cell line.
# Freshly passaged cells are plated in 1536 well black, clear bottom plates at a density of 4000 cells/well in 3 ul of complete media containing 1x tetracycline inducer. After an overnight incubation at 30 C in 5% CO2, cells are loaded with 2 ul of the no wash Calcium Assay Kit (ABD Bioquest) and incubated at room temperature for 30 to 90 minutes. A 10 cycle (1 second/cycle) baseline measurement is taken and then the FDSS online 1536 pintool delivers 23 nl of compound library (as well as dopamine controls) to the plate. The plate is measured for kinetically at 1 cycle/sec for 180 seconds and is considered to be the agonist portion of the assay (eg, compounds which activate a positive calcium response during this portion are flagged as potential agonists). Following the 180 second read, 1 ul of an EC20 of dopamine is delivered by an onboard pipette head. Measurements are taken kinetically for an additional 180 seconds.
# Potency means the concentration at half of the fitted maximal effect.
# D(1A) dopamine receptor (Homo sapiens), sequence (P21728 whole entry, looked up): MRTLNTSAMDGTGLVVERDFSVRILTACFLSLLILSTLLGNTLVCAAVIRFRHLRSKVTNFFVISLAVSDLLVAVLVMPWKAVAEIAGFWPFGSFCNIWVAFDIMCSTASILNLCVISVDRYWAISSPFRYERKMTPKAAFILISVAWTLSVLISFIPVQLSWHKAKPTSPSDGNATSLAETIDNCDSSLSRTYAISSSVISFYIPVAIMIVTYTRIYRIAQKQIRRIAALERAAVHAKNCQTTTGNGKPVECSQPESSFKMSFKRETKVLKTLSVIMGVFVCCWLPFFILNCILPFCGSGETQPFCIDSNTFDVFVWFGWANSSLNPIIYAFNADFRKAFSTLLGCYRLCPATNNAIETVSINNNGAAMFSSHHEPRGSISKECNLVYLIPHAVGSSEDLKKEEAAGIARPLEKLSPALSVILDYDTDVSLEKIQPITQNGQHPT
Structure (SMILES),activation [%],Potency
O=C(O)[C@@H]1CCN1,-0.37,–
COC(=O)[C@@H](N)CCCN=C(N)N[N+](=O)[O-],-1.06,–
NC(N)=NOCCC(N)C(=O)O (stereo not given),1.43,–
CS(=N)(=O)CC[C@H](N)C(=O)O (stereo not given in full),-0.37,–
C[N+]1(C)C2CCC1CC(OC(=O)C(CO)c1ccccc1)C2 (stereo not given),–,inactive
NC1CCc2cc(O)c(O)cc2C1 (stereo not given),–,0.158 µM (active)
C[C@@H](N)Cc1cnc[nH]1,0.0529,–
CC[C@@H](C(N)=O)N1CCCC1=O,-0.793,–
CCCN(CCC)[C@@H]1CCc2ccc(O)cc2C1,1.9,–
O=C1CCCN1CC#CCN1CCCC1,0.264,–
C=CCN1CC[C@]23CCCCC2[C@H]1Cc1ccc(O)cc13 (stereo not given in full),3.01,–
NCc1cc(=O)[nH]o1,-0.793,–
CC(Cc1ccc(O)cc1)NCC(O)c1cc(O)cc(O)c1 (stereo not given),-0.37,–
CC(=O)[C@H]1CCC2C3CC[C@H]4C[C@H](O)CC[C@]4(C)C3CC[C@@]21C (stereo not given in full),-0.793,–
C[C@]12N[C@H](Cc3ccccc31)c1ccccc12,8.57,–
CC1=NN=C(c2ccc(N)cc2)c2cc3c(cc2C1)OCO3,-1.32,–
CCCN1CCO[C@@H]2c3cc(O)ccc3OC[C@H]21,–,inactive
CCCN(CCC)C1CCc2ccc(O)cc2C1 (stereo not given),-0.688,–
C[C@]12CCC3C(CC[C@H]4C[C@H](O)CC[C@]34C)C1CC[C@@H]2C(=O)CO (stereo not given in full),1.27,–
O=C(O)Cc1cnc[nH]1,-0.688,–

Structure (SMILES),activation [%],Potency
C[C@@H]1O[C@H](C[N+](C)(C)C)C[C@H]1O,20.5,–
COc1ccc2c(c[n+](C)c3c4cc5c(cc4ccc23)OCO5)c1OC,-0.846,–
CN[C@@H]1C[C@@H](c2ccc(Cl)c(Cl)c2)c2ccccc21,–,12.6 µM (active)
CCCN1CCC[C@H](c2cccc(O)c2)C1,-0.0529,–
CNCCc1c[nH]c2ccc(O)cc12,-1.37,–
Clc1cnc(Oc2ccc(Oc3ncc(Cl)cc3Cl)cc2)c(Cl)c1,2.59,–
Cc1c(C(=O)c2cccc3ccccc23)c2cccc3c2n1[C@H](CN1CCOCC1)CO3,6.03,–
CNCCc1ccc(O)c(O)c1,–,0.282 µM (active)
CC[C@@]1(O)C(=O)OCc2c1cc1n(c2=O)Cc2cc3ccccc3nc2-1,0.952,–
c1ccc2sc(C3(N4CCCCC4)CCCCC3)cc2c1,-0.74,–
Oc1ccc2c3c1O[C@H]1c4[nH]c5c(c4C[C@@]4(O)[C@@H](C2)N(CC2CC2)CC[C@]314)C[C@@]1(O)[C@H]2Cc3ccc(O)c4c3[C@@]1(CCN2CC1CC1)[C@H]5O4,0.899,–
Cc1nccc2c1[nH]c1ccccc12,2.59,–
O=C(O)CC[N+](=O)[O-],-0.529,–
COc1cc(C(O)CN)ccc1O (stereo not given),-1.22,–
NC(CP(=O)(O)O)C(=O)O (stereo not given),-0.793,–
O=C(Cc1ccc(Cl)c(Cl)c1)N1CCCCC1CN1CCCC1 (stereo not given),12.1,–
CCCCc1ccc(C(=O)O)nc1,-0.317,–
Cn1cnc(CCN)c1,-0.582,–
CC(=O)NCCc1c[nH]c2ccccc12,1.11,–
NC(=NCCC[C@H](N)C(=O)O)N[N+](=O)[O-],0.423,–

# Reference: PubChem BioAssay (NCATS)
